Laboratory results as given in PubChem BioAssay (NCI).
This is part of a sample that, as a whole, favours compounds with a hit. Of some 83,000 tested, about 20% had one in any assay.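 The test compound was applied at a single concentration to cells in 96-well plates for 48 hours, and percent growth was recorded.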 Unmarked numbers belong to inactive results. Calls of active or inactive are those of the source. The calls were made as follows: active = growth percent below 10; inactive = the rest.

Tests used:
Test in all cases: NCI-60 one-dose screen, 48 h (100 = growth as untreated, 0 = no growth, -100 = all killed)
Settings in all cases: 10 µM unless noted
[1] = test system: NCI-H23 lung
[2] = test system: NCI-H226 lung
[3] = test system: NCI-H322M lung
[4] = test system: HOP-62 NSCLC
[5] = test system: NCI-H460 lung
[6] = test system: NCI-H522 lung
[7] = test system: A549/ATCC NSCLC
[8] = test system: 786-0 renal
[9] = test system: COLO 205 colon
[10] = test system: DU-145 prostate
[11] = test system: K-562 leukemia
[12] = test system: MALME-3M melanoma
[13] = test system: MDA-MB-231 breast
[14] = test system: RXF 393 renal
[15] = test system: SF-268 CNS
[16] = test system: SF-295 CNS
[17] = test system: SF-539 CNS
[18] = test system: UACC-257 melanoma
[19] = test system: M14 melanoma

| SMILES | growth [1] | growth [2] | growth [3] | growth [4] | growth [5] | growth [6] | growth [7] | growth [8] | growth [9] | growth [10] | growth [11] | growth [12] | growth [13] | growth [14] | growth [15] [%] | growth [16] | growth [17] | growth [18] | growth [19] |
| --- | --- | --- | --- | --- | --- | --- | --- | --- | --- | --- | --- | --- | --- | --- | --- | --- | --- | --- | --- |
| CCCCCCCCCCCCC1CCC(=O)O1 (centres undefined) | 101% | 100% | 74.6% | 91.8% | 107% | 86.9% | 87.4% | 85.9% | 97.9% | 104% | 97.1% | 98.2% | 103% | 123% | 97.1 | 105% | 89.8% | 107% | 91.6% |
| O=[N+]([O-])c1ccc(N/N=C\c2ccc(O)cc2O)nc1 | 44.9% | 85% | 39.7% | 33.7% | 19.6% | 10.9% | 25.6% | 18.4% | 65.9% | 50.7% | 22.4% | 57.8% | 52.9% | 36.3% | 37.3 | 28.5% | 37.5% | 41.3% | 8.7% (active) |
| Cc1cc(O)ccc1Sc1ccccc1[N+](=O)[O-] | 86.2% | 97.2% | 110% | 92.2% | 96.4% | 75.9% | 84.9% | 107% | 108% | 96% | 101% | 79.6% | 106% | 106% | 98.4 | 90.1% | 102% | 88.1% | 88.9% |
| COc1ccc(/C(C)=N/NC(=O)c2ccc(S(C)(=O)=O)cc2)cc1OC | 104% | 95.5% | 96.5% | 85.5% | 108% | 104% | 96.5% | 94.2% | 95.3% | 95.7% | 69.5% | 98.1% | 103% | 114% | 102 | 98.3% | 99.1% | 96.3% | 97.4% |
| CCCCCCCCCCCCCCCCCC1=NCCN1CCO | 77.1% | 106% | 88.4% | 81% | 18.7% | 80.8% | 64.2% | 75.6% | 84.8% | 78.7% | 64.6% | 129% | 58.8% | 87.9% | 78.4 | 90% | 78.4% | 84.4% | 84.1% |
| O=C(N/N=C\c1cc(Br)ccc1O)c1ccncc1 | 43.5% | 39.9% | 41% | 15% | 6.66% (active) | -27.2% (active) | 55.6% | 18.4% | 7.89% (active) | 39.4% | 20.3% | 46.5% | 46.6% | 54.9% | 35.4 | 55.7% | 34.3% | 11.5% | 19.2% |
| O=c1c2cc(Br)cc(Br)c2nc(-c2ccc(Cl)cc2)n1/N=C\c1ccccc1F | 62.9% | 51.2% | 52.5% | 27.4% | 39.1% | 51.3% | 57.1% | -34% (active) | 66.3% | 96% | 72.1% | 90.4% | 55.1% | 72.9% | 73.3 | 29.8% | 81.9% | 89.9% | 81.8% |
| N/C(=C\C(=O)n1nc(-c2ccccc2)cc1N)c1ccccc1 | 58.3% | 73.4% | 65.4% | 64% | 36% | -22.3% (active) | 55.1% | 65% | 41.6% | 58.2% | 25.6% | 42.6% | 51.5% | 77.2% | 63.8 | 44.5% | 59.4% | 58.3% | 31.6% |
| CC(C)C/C=C/C=C/C(=O)N[C@@H](CC(N)=O)C(=O)N[C@@H]1C(=O)N[C@H](c2ccc(O)cc2)C(=O)N[C@H](CCCN)C(=O)N[C@H]([C@@H](C)O)C(=O)N[C@H](c2ccc(O)cc2)C(=O)N[C@H](c2ccc(O)cc2)C(=O)N[C@H]([C@H](C)O)C(=O)N[C@H](Cc2ccccc2)C(=O)N[C@H](CCCN)C(=O)N[C@H](c2ccc(O[C@H]3O[C@@H](CO)[C@@H](O)[C@@H](O)[C@H]3O[C@@H]3O[C@H](CO)[C@H](O)[C@H](O)[C@@H]3O)cc2)C(=O)N[C@H]([C@H](C)O)C(=O)N[C@H](c2ccc(O)cc2)C(=O)NCC(=O)N[C@H](CC(C)C)C(=O)N[C@H](C)C(=O)N[C@H](c2ccc(O)c(Cl)c2)C(=O)O[C@@H]1C(N)=O | 39.5% | 68.6% | 57.5% | 53.4% | 15.6% | 78.1% | 91.8% | -48.7% (active) | 101% | 90.6% | 30.8% | 23.4% | -4.62% (active) | 44.9% | 59.9 | 20.1% | 4.24% (active) | 6.54% (active) | 44.4% |
| CC1CCCN(CCCCOc2ccc(-c3ccc(C#N)cc3)cc2)C1 (centres undefined) | 82.6% | 93.4% | 99.9% | 97.7% | 99.1% | 59.6% | 60.2% | 90.1% | 75.1% | 101% | 62% | 120% | 84.6% | 94.6% | 92.5 | 94.6% | 98.4% | 66.6% | 83.2% |
| CN(C)CCCn1c(=O)c2cc([N+](=O)[O-])ccc2c2cnc3[nH]ccc3c21 | 58.8% | 44.3% | 46.3% | 45.1% | 17.3% | 17.9% | 41.5% | 7.2% (active) | 28% | 50.5% | -32.4% (active) | 68.8% | 65.5% | 56.3% | 45.9 | 43.9% | 50.9% | 87.2% | 67.6% |
| C=CCOc1ccc2c(C)cc(=O)oc2c1 | 102% | 109% | 126% | 112% | 99.6% | 93.3% | 89.6% | 109% | 138% | 109% | 99.4% | 132% | 128% | 134% | 109 | 99.8% | 103% | 105% | 122% |
| CO[C@H](C(=O)[C@@H](O)[C@@H](C)O)[C@@H]1Cc2cc3cc(O[C@H]4C[C@@H](O[C@H]5C[C@@H](O)[C@H](O)C(C)O5)[C@H](O)C(C)O4)c(C)c(O)c3c(O)c2C(=O)[C@H]1O[C@H]1C[C@@H](O[C@H]2C[C@@H](O[C@H]3C[C@](C)(O)C(=O)C(C)O3)[C@@H](O)C(C)O2)[C@H](O)C(C)O1 (some centres undefined) | -7.26% (active) | 1.78% (active) | 7.31% (active) | -2.07% (active) | 4.88% (active) | -31.9% (active) | 4.12% (active) | 4.11% (active) | -52.4% (active) | 9.76% (active) | 9.26% (active) | -26.8% (active) | 10.6% | -54.2% (active) | 16.4 | 6.84% (active) | 0.369% (active) | -27.4% (active) | -27% (active) |
| COc1ccc(C(=O)N2N=C(c3ccc(F)cc3)CC2c2cn(-c3ccccc3)nc2-c2ccccc2)cc1 (centres undefined) | 51% | 91.2% | 80% | 40.5% | 53.3% | 52.4% | 41.1% | 69.6% | 57% | 57.5% | 40.3% | 73.7% | 60.2% | 73.7% | 70.1 | 65.1% | 85.7% | 78.6% | 55% |
| O=[N+]([O-])c1ccc(N=Nc2c(NNc3ccc([N+](=O)[O-])cn3)cc(S(=O)(=O)O)c3ccccc23)nc1 | 81.2% | 95.8% | 60.8% | 85.5% | 63.7% | 84.9% | 89.2% | 109% | 106% | 74.9% | 94.3% | 129% | 57% | 120% | 63.9 | 114% | 89.3% | 101% | 60.6% |
| COc1cc(/C=C/c2cc(/C=C/c3ccc(O)c(OC)c3)n(C(=O)c3ccccc3Br)n2)ccc1O | 17.7% | 38.5% | 39.5% | 43.5% | 9.15% (active) | 4.2% (active) | 41.7% | 9.91% (active) | 23.9% | 28.9% | 3.62% (active) | 23.4% | 39.7% | -3.83% (active) | 28 | -29.7% (active) | 4.02% (active) | 87.1% | 5.42% (active) |
